Measurements published in PubChem BioAssay (Tox21).
Records with an inconclusive call do not appear. The source made the active and inactive calls. Calls follow the shape of the full dose curve.

Experiments:
[1] = biological target: Acetylcholinesterase (Homo sapiens) (UniProt P22303); test: Acetylcholinesterase (AChE) small molecule antagonists: colormetric cell-based qHTS assay (AID 1347395); also: nearly all actives have a fitted effect of over 30% in size
Outline: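 Endogenous AChE of human neuroblastoma SH-SY5Y cells was measured with an Ellman-type DTNB/acetylthiocholine mix. Compound pretreatment lasted 30 min at 37 C; substrate reaction ran 90 min at 37 C.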

[2] = biological target: Acetylcholinesterase (Homo sapiens) (UniProt P22303); test: Acetylcholinesterase (AChE) small molecule antagonists: enzyme-based qHTS assay (AID 1347397); details: Potency: AChE enzyme activity inhibition; outcome: AChE enzyme activity inhibition; also: nearly all actives have a fitted effect of over 55% in size
Outline: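 Absorbance-based detection of thiocholine with DTNB served as the read-out. Recombinant human AChE was exposed to compound for 30 min at RT before a 10 min RT incubation with acetylthiocholine.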

[3] = biological target: Acetylcholinesterase (Homo sapiens) (UniProt P22303); test: Acetylcholinesterase (AChE) small molecule antagonists: fluorescence cell-based qHTS assay (AID 1347398); details: Potency: AChE activity; outcome: AChE activity; also: nearly all actives have a fitted effect of over 50% in size
Outline: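 Fluorimetric cell-based assay: intact SH-SY5Y cells, 30 min compound preincubation at 37 C, acetylthiocholine substrate with thiol probe Thiolite Green, 40 min RT development, fluorescence 490/520 nm.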

[4] = biological target: Acetylcholinesterase (Homo sapiens) (UniProt P22303); test: Acetylcholinesterase (AChE) small molecule antagonists: enzyme-based qHTS assay with human liver microsomes (AID 1347399); details: Potency: qHTS inhibition; outcome: qHTS inhibition; also: nearly all actives have a fitted effect of over 60% in size
Outline: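 Recombinant human AChE (50 mU/mL in the enzyme mix) and human liver microsomes (0.25 mg/mL final) were preincubated with compound and NADPH (0.25 mg/mL final) for 30 min at 37 C. Acetylthiocholine/DTNB was then added; thiocholine was read colorimetrically after 10 min at room temperature.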
% is scaled to controls: 0 for no effect and ±100 for the full control effect.

Chain of Acetylcholinesterase (Homo sapiens) (P22303 whole entry, looked up): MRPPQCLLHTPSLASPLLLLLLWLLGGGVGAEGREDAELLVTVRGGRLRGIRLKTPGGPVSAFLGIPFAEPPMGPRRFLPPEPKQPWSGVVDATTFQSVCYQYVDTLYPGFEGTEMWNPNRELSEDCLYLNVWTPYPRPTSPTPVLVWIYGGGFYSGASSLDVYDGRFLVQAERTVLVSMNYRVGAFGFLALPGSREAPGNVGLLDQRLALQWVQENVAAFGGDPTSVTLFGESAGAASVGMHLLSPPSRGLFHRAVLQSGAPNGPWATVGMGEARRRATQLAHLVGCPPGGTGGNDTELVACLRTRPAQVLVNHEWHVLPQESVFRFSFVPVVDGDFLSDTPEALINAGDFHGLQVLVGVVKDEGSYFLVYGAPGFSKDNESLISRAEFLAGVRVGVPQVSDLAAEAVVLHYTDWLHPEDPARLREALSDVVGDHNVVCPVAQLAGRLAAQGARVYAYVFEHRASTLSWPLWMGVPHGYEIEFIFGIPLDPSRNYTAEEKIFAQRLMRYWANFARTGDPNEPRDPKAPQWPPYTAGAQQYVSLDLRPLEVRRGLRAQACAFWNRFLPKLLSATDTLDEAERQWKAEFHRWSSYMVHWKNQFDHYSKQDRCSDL

CCCCC1C(=O)N(c2ccccc2)N(c2ccccc2)C1=O
inactive: Potency [1] | Potency [2] | Potency [3] | Potency [4]

CCOc1ccc(NC(C)=O)cc1
inactive: Potency [1] | Potency [2] | Potency [3] | Potency [4]

CC1=C(C)C(=O)C(C(CCCCCC(=O)O)c2ccccc2)=C(C)C1=O (stereo not given)
inactive: Potency [1] | Potency [2] | Potency [3] | Potency [4]

O=C(O)Cn1c(C(=O)Nc2nc(-c3ccccc3Cl)cs2)cc2ccccc21
inactive: Potency [1] | Potency [2] | Potency [3] | Potency [4]

CCN1C(=O)c2ccccc2C1Nc1ccc(OCCN2CCCCC2)cc1 (stereo not given)
inactive: Potency [1] | Potency [2] | Potency [3] | Potency [4]

C[C@]12C=CC(=O)C=C1CC[C@@H]1[C@@H]2[C@@H](O)C[C@@]2(C)[C@H]1CC[C@]2(O)C(=O)CO
inactive: Potency [1] | Potency [2] | Potency [3] | Potency [4]

O=C(NS(=O)(=O)/C=C/c1ccccc1)c1ccc(F)cc1Cl
inactive: Potency [1] | Potency [2] | Potency [3] | Potency [4]

O=C1c2cccc(O)c2C(=O)c2c(O)cc(CO)cc21
inactive: Potency [1] | Potency [2] | Potency [3] | Potency [4]

c1ccsc1
inactive: Potency [1] | Potency [2] | Potency [3] | Potency [4]

Cc1c(C(=O)O)c(O)cc2c1C(=O)c1c(O)c([C@@H]3O[C@H](CO)[C@@H](O)[C@H](O)[C@H]3O)c(O)c(O)c1C2=O
inactive: Potency [1] | Potency [2] | Potency [3] | Potency [4]

O=C(Oc1ccccc1C(=O)O)c1ccccc1O
inactive: Potency [1] | Potency [2] | Potency [3] | Potency [4]

O=Cc1c(Cl)cccc1Cl
inactive: Potency [1] | Potency [2] | Potency [3] | Potency [4]

OC[C@]1(O)OC[C@@H](O)[C@H](O)[C@@H]1O
inactive: Potency [1] | Potency [2] | Potency [3] | Potency [4]

NC(=S)Nc1cccc2ccccc12
inactive: activity, negative = inhibition [1] -0.35% [at 10.5 µM] | activity change, negative = inhibition [2] -0.679% [at 10.5 µM] | activity change, negative = inhibition [3] -3.97% [at 10.5 µM] | activity change, negative = inhibition [4] 0.729% [at 10.5 µM]

O=[N+]([O-])c1ccc(CO)cc1
inactive: Potency [1] | Potency [2] | Potency [3] | Potency [4]

Cc1ccc(C)o1
inactive: Potency [1] | Potency [2] | Potency [3] | Potency [4]

C/C=C/c1ccc(O)c(OC)c1
inactive: Potency [1] | Potency [2] | Potency [3] | Potency [4]

O=C1OCCN1/N=C/c1ccc([N+](=O)[O-])o1
inactive: Potency [1] | Potency [2] | Potency [3] | Potency [4]

Nc1ccc(N=Nc2ccc(N)cc2)cc1
inactive: Potency [1] | Potency [2] | Potency [3] | Potency [4]

CCCc1nc(C)c2c(=O)[nH]c(-c3cc(S(=O)(=O)N4CCN(CC)CC4)ccc3OCC)nn12
inactive: Potency [1] | Potency [2] | Potency [3] | Potency [4]

O=Cc1ccccc1[N+](=O)[O-]
inactive: Potency [1] | Potency [2] | Potency [3] | Potency [4]

CC(=O)CCCCn1c(=O)c2c(ncn2C)n(C)c1=O
inactive: Potency [1] | Potency [2] | Potency [3] | Potency [4]

c1ccc2ncccc2c1
inactive: Potency [1] | Potency [2] | Potency [3] | Potency [4]

O=S(=O)(O)c1ccc(N=Nc2c(O)ccc3cc(S(=O)(=O)O)ccc23)cc1
inactive: Potency [1] | Potency [2] | Potency [3] | Potency [4]

CC(=O)c1ccccc1O
inactive: Potency [1] | Potency [2] | Potency [3] | Potency [4]

CC(C)CCOC(=O)/C=C/c1ccccc1
inactive: Potency [1] | Potency [2] | Potency [3] | Potency [4]

COc1nccnc1NS(=O)(=O)c1ccc(N)cc1
inactive: Potency [1] | Potency [2] | Potency [3] | Potency [4]

NC(N)=NCCN1CCCCCCC1
inactive: activity, negative = inhibition [1] 6.69% [at 0.435 µM] | activity change, negative = inhibition [2] 0% [at 0.435 µM] | activity change, negative = inhibition [3] 3.67% [at 0.439 µM] | activity change, negative = inhibition [4] -0.084% [at 0.435 µM]

CN1C(C)(C)CC(O)CC1(C)C
inactive: Potency [1] | Potency [2] | Potency [3] | Potency [4]

O=C(O)Cc1ccc(-c2ccccc2)cc1
inactive: Potency [1] | Potency [2] | Potency [3] | Potency [4]

O[Si](c1ccccc1)(c1ccccc1)c1ccccc1
inactive: Potency [1] | Potency [2] | Potency [3] | Potency [4]

S=c1nc[nH]c2nc[nH]c12
inactive: Potency [1] | Potency [2] | Potency [3] | Potency [4]

NC[C@H]1O[C@H](O[C@H]2[C@H](O[C@@H]3O[C@H](CO)[C@@H](O)[C@H]3O)C(O)[C@H](N)C[C@@H]2N)[C@H](N)[C@@H](O)[C@@H]1O (stereo not given in full)
inactive: activity, negative = inhibition [1] -1.41% [at 10.5 µM] | activity change, negative = inhibition [2] 0.757% [at 10.5 µM] | activity change, negative = inhibition [3] 8.04% [at 10.5 µM] | activity change, negative = inhibition [4] -2.19% [at 10.5 µM]

CCCCN(CCCC)C(=S)SSC(=S)N(CCCC)CCCC
inactive: Potency [1] | Potency [2] | Potency [3] | Potency [4]

COc1cc2c(cc1OC)CN(C(=O)[C@H](C)N[C@@H](CCc1ccccc1)C(=O)O)[C@H](C(=O)O)C2
inactive: Potency [1] | Potency [2] | Potency [3] | Potency [4]

CCN(CC)S(=O)(=O)c1ccc(C(=O)O)cc1
inactive: Potency [1] | Potency [2] | Potency [3] | Potency [4]

COc1ccc2cc1Oc1cc3c(cc1OC)CC[N+](C)(C)[C@H]3Cc1ccc(cc1)Oc1c(OC)c(OC)cc3c1[C@@H](C2)[N+](C)(C)CC3
inactive: Potency [1] | Potency [2] | Potency [3] | Potency [4]

Nc1c(Cl)cc(Cl)cc1Cl
inactive: Potency [1] | Potency [2] | Potency [3] | Potency [4]

COC=O
inactive: activity, negative = inhibition [1] 2.05% [at 10.5 µM] | activity change, negative = inhibition [2] 0.267% [at 10.5 µM] | activity change, negative = inhibition [3] -1.7% [at 10.5 µM] | activity change, negative = inhibition [4] 0.679% [at 10.5 µM]

Cc1cccc(S(=O)(=O)O)c1C
inactive: Potency [1] | Potency [2] | Potency [3] | Potency [4]

O=C(OCCCCCOC(=O)c1ccccc1)c1ccccc1
inactive: Potency [1] | Potency [2] | Potency [3] | Potency [4]

CC1(C)C(=O)N(Cl)C(=O)N1Br
inactive: Potency [1] | Potency [2] | Potency [3] | Potency [4]

FC(F)(F)c1ccccc1
inactive: Potency [1] | Potency [2] | Potency [3] | Potency [4]

CO[C@@]1(NC(=O)Cc2cccs2)C(=O)N2C(C(=O)O)=C(COC(N)=O)CS[C@@H]21
inactive: Potency [1] | Potency [2] | Potency [3] | Potency [4]

CCCC1O[C@@H]2C[C@H]3[C@@H]4CCC5=CC(=O)C=C[C@]5(C)[C@H]4[C@@H](O)C[C@]3(C)[C@]2(C(=O)CO)O1 (stereo not given in full)
inactive: Potency [1] | Potency [2] | Potency [3] | Potency [4]

CN1CCN(C(c2ccccc2)c2ccccc2)CC1
inactive: Potency [1] | Potency [2] | Potency [3] | Potency [4]

Cc1cccc(C)c1NC(=O)CN1CCCCCC1
inactive: Potency [1] | Potency [2] | Potency [3] | Potency [4]

c1cc2ccc3ccc4ccc5cccc6c(c1)c2c3c4c56
inactive: activity, negative = inhibition [1] 3.35% [at 4.07 µM] | activity change, negative = inhibition [2] 0.28% [at 4.07 µM] | activity change, negative = inhibition [3] 9.19% [at 3.98 µM] | activity change, negative = inhibition [4] 0.324% [at 4.07 µM]

Nc1ccc(S(=O)(=O)Nc2nccs2)cc1
inactive: Potency [1] | Potency [2] | Potency [3] | Potency [4]

O=C1OCCO1
inactive: Potency [1] | Potency [2] | Potency [3] | Potency [4]

CCCC(C)C
inactive: Potency [1] | Potency [2] | Potency [3] | Potency [4]

NCCN
inactive: outcome [1] | outcome [2] | outcome [3] | outcome [4]

C=CC(=O)OCC(C)OCC(C)OCC(C)OC(=O)C=C (stereo not given)
inactive: Potency [1] | Potency [2] | Potency [3] | Potency [4]

FC(F)(F)/C(=N\OCC1OCCO1)c1ccc(Cl)cc1
inactive: Potency [1] | Potency [2] | Potency [3] | Potency [4]

C#CCN(C)CCCOc1ccc(Cl)cc1Cl
inactive: Potency [1] | Potency [2] | Potency [3] | Potency [4]

Oc1ccccc1-c1nnco1
inactive: Potency [1] | Potency [2] | Potency [3] | Potency [4]

CCCCC(CC)C(=O)OCCOCCOCCOCCOC(=O)C(CC)CCCC (stereo not given)
inactive: Potency [1] | Potency [2] | Potency [3] | Potency [4]

CN(C)CCC=C1c2ccccc2CCc2ccccc21
inactive: Potency [1] | Potency [2] | Potency [3] | Potency [4]

C=C(C)C(=O)NCCC[N+](C)(C)C
inactive: Potency [1] | Potency [2] | Potency [3] | Potency [4]

C=CCOCC(CC)(CO)COCC=C
inactive: Potency [1] | Potency [2] | Potency [3] | Potency [4]
